Source: PubChem BioAssay (National Center for Advancing Translational Sciences (NCATS))
Sampled rows, rich in hits. Any-hit rate of the full collection: about 9%.
PLK1 PBD block: inhibitors of human PLK1 polo-box domain binding; P53350; Plk1 PBD binding of FITC phosphopeptide, fluorescence polarization; Potency, µM, inactives show max response, negative = inhibition, usual class: inhibitors; 360,000 tested, 2.8% active; AID 720504; also: series mostly up to about 57 µM; % is scaled to controls: 0 for no effect and ±100 for the full control effect; nearly all actives have a fitted effect of over 65% in size
JMJD2A Tudor inh: inhibitors of human JMJD2A Tudor domain. AID 504339. 390,000 tested, 4.4% active. AlphaScreen JMJD2A-Tudor / H3K4me3 peptide binding. Potency, µM (top dose mostly 114 µM), for the others: top-dose activity change, negative = inhibition, usual class: inhibitors; also: % is scaled to controls: 0 for no effect and ±100 for the full control effect; nearly all actives have a fitted effect of over 50% in size
G9a inh: inhibitors of human histone lysine methyltransferase G9a; Q96KQ7; G9a H3K9 monomethylation, AlphaScreen, 2 h; Potency, µM (highest dose often 102 µM), for inactives: at the top dose activity, negative = inhibition, actives largely listed as inhibitors; 350,000 tested, 8.8% active; AID 504332; also: % is scaled to controls: 0 for no effect and ±100 for the full control effect; nearly all actives have a fitted effect of over 75% in size
Target sequence (Q96KQ7 913-1193 limits assumed): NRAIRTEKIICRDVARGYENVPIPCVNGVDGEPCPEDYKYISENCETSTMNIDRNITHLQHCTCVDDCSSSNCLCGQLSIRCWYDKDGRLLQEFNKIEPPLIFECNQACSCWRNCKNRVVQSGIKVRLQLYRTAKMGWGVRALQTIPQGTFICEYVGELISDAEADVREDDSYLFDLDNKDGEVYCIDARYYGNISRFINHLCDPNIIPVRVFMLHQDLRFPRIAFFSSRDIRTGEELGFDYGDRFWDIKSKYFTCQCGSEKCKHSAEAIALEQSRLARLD
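Step 1: enzyme (final 20 nM) with compound, 15 min RT. Step 2: substrate peptide 500 nM and SAM 20 uM, 2 h RT. Step 3: anti-H3K9me1 antibody and AlphaScreen beads, 10 min, then plate read.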
ALOX12 inh: inhibitors of human 12S-lipoxygenase ALOX12 | P18054 | purified 12hLO, xylenol orange hydroperoxide absorbance | 580,000 tested, 1.1% active | Potency, µM (titrated, usually from 108 µM), without a hit: at the highest dose activity change, negative = inhibition, most hits filed as inhibitors | AID 1671190; also: % is scaled to controls: 0 for no effect and ±100 for the full control effect
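Hydroperoxide product was detected by ferrous iron/xylenol orange as the 573 to 405 nm absorbance ratio. Arachidonic acid at 40 uM (final) was turned over for 30 min at room temperature by 150 nM human 12hLO, pH 7.0 Hepes buffer, after 15 min compound preincubation.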
BAZ2B block: blocks human BAZ2B; AID 504333; 360,000 tested, 4.4% active; AlphaScreen BAZ2B-H3K14Ac peptide displacement; Q9UIF8; Potency, µM (highest dose often 114 µM), inactives show top-dose activity change, negative = inhibition, actives largely listed as inhibitors; also: % is scaled to controls: 0 for no effect and ±100 for the full control effect; nearly all actives have a fitted effect of over 60% in size
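Complex of BAZ2B and biotin-H3K14Ac (50 nM apiece) forms over 30 min at RT, then faces library compounds up to 110 uM for another 30 min; AlphaScreen beads added, 20 min dark incubation, luminescence read.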
HP1b binding inh: HP1-beta chromodomain-methylated histone interaction inhibition | AlphaScreen HP1-beta / biotin-H3K9me3 peptide binding | P83916 | 390,000 tested, 0.56% active | Potency, µM (titrated, usually from 114 µM), inactives show at the top dose activity change, negative = inhibition, usual class: inhibitors | AID 540317; also: nearly all actives have a fitted effect of over 70% in size
Target sequence (P83916 whole entry, looked up): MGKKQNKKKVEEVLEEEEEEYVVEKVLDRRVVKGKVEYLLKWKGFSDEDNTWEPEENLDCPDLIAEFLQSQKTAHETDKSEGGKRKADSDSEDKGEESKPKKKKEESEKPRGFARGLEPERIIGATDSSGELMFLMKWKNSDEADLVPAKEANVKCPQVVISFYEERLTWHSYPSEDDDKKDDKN
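Compound inhibition of the preformed complex between 50 nM HP1-beta and 50 nM biotinylated H3K9me3 peptide was read by AlphaScreen. Buffer was PBS pH 7.4 with 0.01% Tween-20. Incubations ran 30 min at room temperature, with 10 ug/mL donor/acceptor beads.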
* = called active by the depositor; ? = inconclusive; nt = no result given; [ ] = dose if it differs, or a comment. Calls follow the shape of the dose curve; as a rule, active = well fitted curve in the direction sought with a large enough effect; inconclusive = small, poorly fitted or top-dose-only effect, or another doubt; inactive = no such curve, though single readings can be large; an effect the other way counts as inactive or inconclusive. Potency is read from the fitted curve at half-maximal effect.

SMILES | PLK1 PBD block | JMJD2A Tudor inh | G9a inh | ALOX12 inh | BAZ2B block | HP1b binding inh
O=C(CSc1ncnc2ccccc12)c1cccs1 | -18% | 3% | 22µM* | -29% | 5% | 3%
Cc1ccc(OCC(=O)Nc2ccc(N3CCOCC3)cc2)c([N+](=O)[O-])n1 | 6% | 13% | -2% | 10% | -2% | 40%
CCc1ccc(-c2nc(CSCC(=O)N3CCN(c4ccccn4)CC3)c(C)o2)cc1 | -5% | ? | 52%[59 µM] | 0% | 50µM* | -17%
COc1ccc(C2CC(=O)c3cc(-c4nc(-c5cccc([N+](=O)[O-])c5)cs4)c(=O)n(-c4ccc(C)c(C)c4)c3C2)cc1 (stereo not given) | nt | -22% | 11µM* | -14% | -39% | 37%
CCOc1ccccc1N1CCN(S(=O)(=O)CC)CC1 | 27µM* | -18% | 40µM* | -113% | -4% | 9%
COc1cc(/C=C(/C#N)C(=O)c2c(C)[nH]c3ccccc23)ccc1OCC#N | 0% | ? | ? | -17% | ? | ?
COc1cccc(OCc2nc3ccccc3n2Cc2ccccc2C)c1 | nt | 26% | -5%[59 µM] | 1% | 29% | 66%
O=C(CSc1ccc(Br)cc1)N1CCOCC1 | -14% | ? | 13% | 6% | -13% | 56%
CN1CC2(CCN(C(=O)NC3CCCCC3)CC2)CC1C(=O)N1CCOCC1 (stereo not given) | nt | nt | nt | 42% | nt | nt
OCCCc1cn[nH]c1 | nt | nt | nt | 7% | nt | nt
Nc1cc(S(=O)(=O)c2ccc(N3CCCCC3)c(N)c2)ccc1N1CCCCC1 | 8% | nt | nt | -2% | nt | nt
CCCCOc1ccc(S(=O)(=O)n2nc(C)c(S(=O)(=O)N3CCCCCC3)c2C)cc1 | nt | -12% | -37%[59 µM] | ? | -3% | 25%[57 µM]
O=C(OCC(=O)N1CCCC1=O)c1cc2ccccc2o1 | 21µM* | -28% | 12%[2.33 µM] | 145% | 3% | -14%[57 µM]
COC1CCCN(Cc2c(C(=O)N3CCN(C4CCCCC4)CC3)nc3ccccn23)C1 (stereo not given) | -9% | -12% | 79µM* | ? | ? | 26%
Cc1ccc(C(=O)NCCCc2ccccc2)c(C)c1 | 24µM* | ? | nt | -13% | -8% | 3%
CC(=O)c1ccc(NC(=S)N2CCN(CCO)CC2)cc1 | -1% | -17% | 16% | 0% | -1% | 21%
Cc1ccc(C(=O)CNc2cccc([N+](=O)[O-])c2)cc1 | -14% | -5% | ? | ? | 0% | 47%
CCNC(=O)COC(=O)C1CCN(S(=O)(=O)c2ccc3c(c2)OCCO3)CC1 | 1% | -10% | -8% | 2% | -4% | 11%
Cc1cc(C)nc(SCC(=O)Nc2ccc(N3CCOCC3)cc2)n1 | -4% | -8% | 11µM* | ? | -5% | 51%
CC(c1nc2ccccc2c(=O)[nH]1)N1CCN(C)CC1 (stereo not given) | ? | 71µM* | ? | 0% | 10% | ?
Cc1ccc(-c2c(CN3CCN(c4cc(C)ccc4C)CC3)csc2C)cc1 | nt | ? | -47%[59 µM] | 5% | ? | 41%
O=C(Nc1ccc(N2CCCCC2)cc1)c1cccnc1Cl | -8% | -24% | 50µM* | -29% | -31% | 27%
CCOC(=O)c1c(-c2cccs2)csc1NC(=O)c1ccncc1 | -5% | -5% | 19%[2.33 µM] | -20% | 13% | 35%
CC(C)NC(=O)c1cc2n(n1)C(C(F)(F)F)CC(c1ccco1)N2 (stereo not given) | -8% | -9% | 0% | -3% | -5% | 17%
C=CCn1c(-c2ccc(OC)c(OC)c2)n[nH]c1=S | -1% | 25µM* | -13%[59 µM] | ? | -8% | 14%
SMILES | PLK1 PBD block | JMJD2A Tudor inh | G9a inh | ALOX12 inh | BAZ2B block | HP1b binding inh
COc1ccc(NC(=O)NCCN2CCc3ccccc3C2)cc1 | 0% | 20µM* | ? | ? | 2% | 16%
CCOc1ccc(-c2nnc(NC(=O)Cc3cc(OC)c(OC)c(OC)c3)o2)cc1 | -10% | 28µM* | -9%[2.33 µM] | 46% | 22µM* | 36%
COc1cccc2sc(N(CCCN(C)C)C(=O)COc3ccc(Cl)cc3)nc12 | -2% | -20% | 79µM* | ? | nt | 26%
O=C(CCC(=O)c1cccs1)NCCC(=O)Nc1ccc(F)c(Cl)c1 | nt | nt | nt | 50µM* | nt | nt
CCc1ccc(C(=O)NC(=S)Nc2ccc3c(c2)OCCO3)cc1 | -5% | ? | ? | 14µM* | ? | ?
O=c1c2ccccc2nc(-c2ccc(Cl)cc2Cl)n1O | ? | -4%[11.4 µM] | 9% | -7% | ? | -2%
Brc1ccc2c(c1)OCCOCCOc1cc(Br)ccc1OCCOCCOCCO2 | 0% | 3% | 19%[59 µM] | nt | -1% | 61%
CCOc1ccc(C(N)=S)cc1 | nt | nt | nt | 14µM* | nt | nt
Cc1ccc(C(=O)NCC(=O)NCc2ccc(Cl)cc2)s1 | -6% | -11% | nt | -2% | nt | 7%[57 µM]
CN(C)c1ccc(C(=O)Nc2nnc(C3=COCCO3)o2)cc1 | 4% | 79µM* | -3% | 11% | nt | 29%
Cc1cc(C(=O)Nc2cccc(-c3nc(CNC(=O)c4ccc[n+]([O-])c4)c(C)o3)c2)c(C)o1 | nt | nt | nt | 29% | nt | nt
COc1ccccc1N1CCN(C(c2ccccc2)c2nnnn2Cc2ccccc2)CC1 (stereo not given) | nt | -17% | nt | nt | nt | 21%
CCOc1ccccc1NC(=O)CSc1nnc(-c2cccnc2)o1 | 24µM* | -12% | 9%[0.501 µM] | -9% | 10% | -1%
C/C(CC(=O)Nc1ccc(N(C)C)cc1)=N\NC(=O)c1ccccc1Cl | -2% | nt | nt | -29% | nt | nt
Cc1cc(C)c(S(=O)(=O)N2CCOC2CNC(=O)C(=O)NCCCn2ccnc2)c(C)c1 (stereo not given) | -2% | 50µM* | nt | 41% | 13µM* | 35%
Cc1cccc(-n2c(N)c(-c3nc4ccccc4n3C)c3nc4ccccc4nc32)c1 | 0% | 6% | 66%[59 µM] | -13% | 11% | 54%
N#Cc1ccc(C(=O)OCC(=O)N2CCCCCC2)cc1 | -10% | -10% | 22µM* | -26% | 0% | 7%
O=C1/C(=C\c2ccc(Cl)c(Cl)c2)CN(C(=O)CCN2CCOCC2)C/C1=C/c1ccc(Cl)c(Cl)c1 | -25% | 35µM* | nt | ? | nt | -33%
C/C=C/Cn1c(SC)nc2c1c(=O)[nH]c(=O)n2C | 27µM* | -6%[11.4 µM] | 8.9µM* | ? | -3% | 5%
O=C1CC(C(=O)Nc2cccc(F)c2)n2ncnc2N1 (stereo not given) | -6% | -12% | -46% | -3% | nt | 19%
Cc1nnc(NC(=O)C2CCN(C(=O)c3ccco3)CC2)s1 | -26% | -4% | ? | 2% | 4% | -13%
